According to ChEMBL document CHEMBL3988442, “University of Dundee, Small-Polar-MMV Screening Library” (2021):
Out of some 48,000 compounds screened, about 13,000 (27%) showed an effect of 50% or more. This is one part of the list.

system: Wolbachia pipientis; assay: Anti-Wolbachia Cell-Based Screen; type: functional; design: scale not given: in the data most compounds retested in dose-response had high values; details: 5 µM

| SMILES | Percent Effect [%] |
| --- | --- |
| CCCc1noc(CCC(=O)N2CCN(C)CC2c2ccccc2)n1 (centres undefined) | 7.741 |
| CNC(=O)CCc1cccc(C2CCCN(c3cc(C)ncn3)C2)n1 (centres undefined) | 97.41 |
| Cc1cc(CSCc2cc(C)on2)on1 | -0.9382 |
| O=C(CC1CC1)NC1CCc2c(ccc(=O)n2CC2CC2)C1 (centres undefined) | -16.88 |
| CCN(CC)C(=O)[C@@H]1C[C@@H](n2cc(-c3cccc(OC)c3)nn2)CN1 | -2.078 |
| COc1cccc(NC(=O)Cc2c(C)nc3c(c2C)c(=O)[nH]n3C)c1 | 0.5633 |
| COCC(=O)N1CCC(=O)N(C2CCCC2)Cc2ccccc21 | 125.1 |
| CC(=O)c1ccc(N2CCCC(CO)(CCc3ccccc3)C2)nc1 (centres undefined) | 11.39 |
| CN1C(=O)c2ccc(NC(=O)CSc3ccc4c(c3)CCC4)cc2C1=O | 8.962 |
| Cc1noc(C)c1CNCC1Cn2nncc2CO1.O=C(O)C(F)(F)F (centres undefined) | 106 |
| CCCS(=O)(=O)N1CCC2(CCCN(Cc3cccc(F)c3F)C2=O)C1 (centres undefined) | -35.96 |
| CC(=O)N1CCN(Cc2ccc(Cl)c(F)c2)CC(O)C1 (centres undefined) | 3.004 |
| Cc1cccc(CCC(=O)NCC2CCCN2c2cccnn2)c1 (centres undefined) | 7.373 |
| CCN(CC)c1ncccc1CNCc1ccc(Cl)s1 | 99.51 |
| Nc1ncncc1-c1noc([C@@H]2CCCN2CC2CC2)n1 | -1.832 |
| CN(C)Cc1cnc(C2CN(C(=O)c3ccccc3Cl)CCO2)[nH]1 (centres undefined) | 174.9 |
| CCOCCN1CCN(c2ncccc2C#N)CC1CC (centres undefined) | 98.03 |
| Cc1ncsc1CCN(C)Cc1ccc(Br)o1 | 8.382 |
| O=C(NCCn1ccc(-c2ccncc2)n1)c1ccncc1 | -0.4931 |
| COc1ccc(CN(C)[C@@H]2CN(C(=O)c3cncs3)C[C@H]2O)cc1 | 107.9 |
| Cc1cccnc1CC(C)N(C)C(=O)c1ccoc1C (centres undefined) | -11.81 |
| COC(=O)N1CCc2ccccc2C1C(=O)NCc1ccco1 (centres undefined) | 14.18 |
| NCC1(CN2CCOCC2)CCCCC1 | 7.377 |
| C=C(C)CN(CC)C(=O)c1cc(C)ccc1NS(C)(=O)=O | 12.91 |
| Cc1cc(C)n(CC2CCCN2C(=O)c2cnccn2)n1 (centres undefined) | 101.9 |
| Cn1cc(N2C[C@@H]3CN(CC4CCOCC4)C[C@@H]3C2=O)cn1.O=C(O)C(F)(F)F | -5.316 |

| SMILES | Percent Effect [%] |
| --- | --- |
| Cl.N[C@@H](Cc1ccccc1)c1nnc(S(=O)(=O)Cc2cccc(Cl)c2)o1 | 90.15 |
| CCC(CNS(=O)(=O)c1c[nH]cn1)Oc1ccccc1F (centres undefined) | -7.945 |
| c1cc2c(cc1CN(Cc1nc(C3CC3)no1)C1CCCC1)OCO2 | 88.61 |
| CCC(=O)N1CCC[C@]2(C(=O)N(C)C)CN(c3ccccn3)C[C@@H]2C1.O=C(O)C(F)(F)F | 98.59 |
| CC(CC(=O)N1CCC(c2nnc3n2CCC3)CC1)n1cccc1 (centres undefined) | -3.041 |
| O=S(=O)(NCCNc1ccc(-n2cccc2)nn1)c1ccccc1 | -5.245 |
| CCC1=N[C@@]2(CC[C@@H]3CN(C(=O)Nc4ccc(F)cc4)C[C@@H]32)C(=O)N1 | -8.843 |
| CNc1cccc(C2CCN(C(C)=O)CC2)n1 | 105.5 |
| Cc1cc(CN2CCC(CNC(=O)C3(c4ccccc4)CC3)C2)[nH]n1 (centres undefined) | -1.817 |
| c1coc(-c2nc(CN3CCOC(Cn4cccn4)C3)cs2)c1 (centres undefined) | 16.31 |
| CCN1Cc2c(C(=O)NC(C)C(C)C)ncn2-c2ccccc2S1(=O)=O (centres undefined) | 6.168 |
| COCc1noc(Cn2c(C)cc(C(F)(F)F)cc2=O)n1 | 123.4 |
| O=C(NC1CCC1)[C@@H]1CC[C@@H]2[C@@H](CCN2CCc2ccccc2)O1.O=C(O)C(F)(F)F | -17.29 |
| Cc1ccc(N(C)C2CCN(C(=O)c3ccsc3)CC2)nn1 | -0.5839 |
| CC(=O)N(C)CC(=O)NCC1(c2c(F)cccc2F)CCCC1 | 20.23 |
| COc1cccc(-n2c(C)cc(C(=O)O)c2C)c1 | 1.282 |
| Cc1n[nH]c(C)c1CCN(C)C(=O)c1ccc(CN2CCCCC2)cc1 | -26.72 |
| O=C(c1c[nH]nc1-c1cccc(F)c1)N1CCNC(c2ccccc2)C1 (centres undefined) | 39.59 |
| CN(C)CC(C)(C)CN1CCC(c2ccnc(-c3cccc(O)c3)c2)C1 (centres undefined) | -7.648 |
| CCS(=O)(=O)N1Cc2ncn(C)c2C(COCC2CCOCC2)C1.O=C(O)C(F)(F)F (centres undefined) | -11.73 |
| Cc1cc(NC(=O)CCN2CCn3c(C)nnc3C2)no1 | -12.27 |
| Cc1ccoc1C(=O)N1C[C@@H](N2CCN(C)CC2)[C@H]2OCCC[C@H]21.O=C(O)C(F)(F)F.O=C(O)C(F)(F)F | -7.066 |
| Cc1cc(C)c(C#N)c(N2CCC(Cc3ccccc3)CC2)n1 | -43.81 |
| CS(=O)(=O)N1CCC(NC(=O)COc2ccccc2Cl)CC1 | 111.5 |
| CSCc1cccc(S(=O)(=O)NCCCn2ccnc2)c1 | -11.24 |
| Cc1cc(NC(=O)N2CCN(c3nc(C)c(C)s3)CC2)no1 | -7.587 |

| SMILES | Percent Effect [%] |
| --- | --- |
| CC(C)c1nc(C2CCCN2Cc2ccncc2Cl)no1 (centres undefined) | 81.18 |
| CCNC(=O)N1C[C@@H]2OCC(=O)N(C(C)C)[C@@H]2C1 | -6.666 |
| Cc1nc(CCC(N)=O)cc(C2CCNCC2)n1 | 77.84 |
| CC(C)CC(=O)NCc1cccc(OCCN(C)C2CCOCC2)c1 | -19.6 |
| Cn1cc(-c2nc(CN3CCn4c(nnc4C4CC4)C3)cs2)cn1 | -10.47 |
| CCC(=O)N1CCCC1c1n[nH]cc1-c1ccccc1F (centres undefined) | 184.8 |
| Cn1c(C(=O)N2CCOCC2)nc2c1CCN(c1ncccn1)C2 | -2.522 |
| CCc1nccn1C1CCCN(C(=O)CCc2nc(C(C)C)no2)C1 (centres undefined) | 1.838 |
| O=C(O)C(F)(F)F.O=S(=O)(C1CC1)N1CC[C@]2(C[C@@H](Oc3ccccn3)CO2)C1 | -7.855 |
| Cc1noc(C)c1S(=O)(=O)N1CCc2nc(C3CCNCC3)ncc2C1.Cl | 92.39 |
| CN(C)CC1CN(Cc2cccc(C#N)c2)Cc2nccn2C1.O=C(O)C(F)(F)F.O=C(O)C(F)(F)F (centres undefined) | 95.93 |
| O=C(Nc1cc(-c2ccccc2)on1)N1CC[C@H](O)C1 | -19.05 |
| COC(=O)NC1(C(=O)Nc2ccc(-c3cc[nH]n3)cc2)CCCC1 | -10.93 |
| Cc1cc(CN(C)C(=O)c2cccc(N3CCCC3=O)c2)no1 | 3.879 |
| O=C(NCC1CC1)C1CN(C(=O)Cc2cccs2)CC12CCOCC2 (centres undefined) | 5.816 |
| O=S(=O)(CCCn1cncn1)Cc1ccccc1Cl | -3.419 |
| CN(C)S(=O)(=O)N1C[C@H]2CCC[C@@]2(COCc2ccccn2)C1.O=C(O)C(F)(F)F | 5.963 |
| O=C(NC1CC1)c1cnc2n1CCCC2 | 4.998 |
| CC(C)NS(=O)(=O)c1cc(C(=O)O)cc(-c2ccccc2F)c1 | 2.884 |
| CNC(=O)Cc1ccccc1NC(=O)C1CCN(C2CCCCC2)C1 (centres undefined) | -1.289 |
| COCCN(C(=O)c1ccsc1)c1ccc(C#N)cc1 | -12.97 |
| CCOc1ccc(-n2nc(C)c(CC(C)=O)c2C)cc1C(N)=O | -4.424 |
| CC(C)n1nc2c(cc1=O)CN(Cc1nnc(C3CC3)o1)CC2 | 15.52 |
| Cl.Fc1ccccc1Cn1c(C2CCNCC2)cc2cccnc21 | 115.9 |
| O=C(c1sccc1C1CC1)N1CCCN(Cc2cscn2)CC1 | 113.8 |
| Cn1c(-c2cccs2)nn(CCNS(=O)(=O)c2ccccc2Cl)c1=O | 11.66 |

| SMILES | Percent Effect [%] |
| --- | --- |
| COc1cccc2ccc(CN3CCN(c4ccncc4)CC3)nc12 | 12.14 |
| Oc1cc(-c2nccs2)nc(C2CCN(Cc3cccs3)CC2)n1 | 87.73 |
| Cc1ccc(N2N=C(C(=O)NCC3CC3)S(=O)(=O)c3cccnc32)cc1 | 113.2 |
| O=C(O)C(F)(F)F.O=C(c1ccco1)N1CCOC2(COCCN(c3ncccn3)C2)C1 (centres undefined) | -16.99 |
| CN(C)CCOCC1CN(C(=O)N2CCCC2)Cc2ccnn2C1.O=C(O)C(F)(F)F.O=C(O)C(F)(F)F (centres undefined) | -8.834 |
| NC(=O)C1CCN(C(=O)Cc2cnc(-c3c(Cl)cccc3Cl)s2)CC1 | 112.4 |
| O=C(O)C(F)(F)F.O=C(O)C(F)(F)F.c1cncc(CN2CCOC(c3ncn4c(C5CC5)cccc34)C2)c1 (centres undefined) | -19.22 |
| CC(C)CNC(=O)N1C[C@H]2CC[C@@]3(N=C(c4ccccc4)NC3=O)[C@H]2C1 | -1.799 |
| COC(=O)C(c1cc(F)ccc1F)N(C)C(=O)c1ccnc(C)n1 (centres undefined) | 4.378 |
| O=C(c1ccccn1)N1CCC(c2nccn2Cc2ccncc2)CC1 | 7.014 |
| CN(C)C(=O)CN1CCN(C(=O)C2CSc3ccccc3O2)CC1 (centres undefined) | -6.188 |
| CCCc1noc(CN(C)Cc2ccc3c(c2)OCO3)n1 | -4.394 |
| CCn1nc(C)c2nnn(CC(=O)Nc3cccc(Cl)c3)c(=O)c21 | -0.8024 |
| CCC(CC)c1cc(CNC(=O)N2CCN(CC)CC2)on1 | 1.8 |
| Fc1cccnc1Oc1cc(F)c(CN2CCCC2)c(F)c1 | 105.5 |
| COCC1c2nnn(CC3CC3)c2CCN1C(=O)Cc1cccs1 (centres undefined) | 9.028 |
| CCc1n[nH]c(C2CN(C(=O)c3ccnc(N(C)C)c3)CCO2)n1 (centres undefined) | 149.1 |
| COc1ncc(CN2CCCC(c3[nH]ncc3S(C)(=O)=O)C2)cn1 (centres undefined) | 102.2 |
| CCN(CCO)Cc1cn(-c2cccc(F)c2)nc1-c1ccc(C)o1 | 11.71 |
| CSc1ncccc1C(=O)N1CCC(c2nc3c(C)cccc3[nH]2)CC1 | -2.536 |
| Cc1noc([C@@H]2C[C@H]3CN(Cc4ccc5c(c4)OCO5)C[C@H]3O2)n1.O=C(O)C(F)(F)F | -40.6 |
| CN(Cc1csc(-c2cccs2)n1)C(=O)CN1CCOC1=O | 19.54 |
| Cn1ccc(C(=O)NCc2ccccc2CN2CCCCC2)cc1=O | 100.5 |
| CC(C)N1[C@H](Cn2cncn2)C[C@@H]2CN(Cc3ccsc3)CC[C@@H]21.O=C(O)C(F)(F)F | 4.812 |
| C[C@@H]1CN(C(=O)c2cc(COc3ccc4c(c3)OCO4)[nH]n2)C[C@H](C)O1 | -15.32 |
| Cc1cc2nc(CO[C@H]3CN(C4CCN(C)CC4)C[C@H]3F)[nH]c2cc1C | -19.54 |
